This note sets out measurements from PubChem BioAssay (NCI).

Assay in all cases: NCI-60 one-dose screen, 48 h (100 = growth as untreated, 0 = no growth, -100 = all killed)
One assay relates to HCT-15 colon. As to conditions: 10 µM.
The next assay relates to HT29 colon. To be noted: 10 µM.
Another assay relates to SNB-75 CNS. As to conditions: 10 µM.
Another assay deals with SNB-19 CNS. To be noted: 10 µM.
For the next assay, the system named is U251 CNS. To be noted: 10 µM.
The next assay relates to PC-3 prostate. As to conditions: 10 µM. The protocol:
(§1) Growth inhibition of the PC-3 human tumor cell line is measured as a screen for anti-cancer activity. Cells are grown in 96 well plates and exposed to the test compound for 48 hours. Compounds are tested at a single concentration, which is 10^-5 M for most compounds. The reported endpoint is percent growth (GI% or GIPRCNT), where numbers from 0 - 100% represent growth inhibition, and numbers from -100% - 0 represent cell death. For example, a value of 40 represents 60% growth inhibition. A value of 0 means no net growth occurred over the course of the experiment. A value of -40 indicates 40% of cells at the beginning of the experiment died by the end of the experiment. A value of -100 means all cells are dead at the end of the experiment.
(§2) NCI-60 Human Tumor Cell Lines Screen was performed using the standard one-dose NCI protocol, which is described in more detail at https://dtp.cancer.gov/discovery_development/nci-60/default.htm.
(§3) Compounds with GIPRCNT values below 10 were considered active. Activity score was based on GIPRCNT using the following formula: […]
(§4) Score is 0 for GIPRCNT values of 100 or above, 50 for GIPRCNT values of 0, and 100 for GIPRCNT values of -100.

A further assay concerns SK-MEL-5 melanoma. To be noted: 10 µM.
For a further assay, the system named is UACC-62 melanoma.
The subject of the next assay is LOX IMVI melanoma. To be noted: 10 µM.
A further assay relates to SK-MEL-28 melanoma. As to conditions: 10 µM.
The test system of another assay is SK-MEL-2 melanoma. To be noted: 10 µM.
The next assay has as its system EKVX NSCLC. To be noted: 10 µM.
The subject of the next assay is SN12C renal. As to conditions: 10 µM.
The next assay relates to UO-31 renal. To be noted: 10 µM. The protocol:
as §1, with “UO-31” for “PC-3”
as §2, §3, §4

A further assay deals with TK-10 renal.
The test system of the next assay is ACHN renal. As to conditions: 10 µM.
The next assay has as its system CAKI-1 renal. To be noted: 10 µM.
The subject of the next assay is A498 renal. To be noted: 10 µM.
The subject of a further assay is CCRF-CEM leukemia. To be noted: 10 µM.
Another assay concerns MOLT-4 leukemia. To be noted: 10 µM.

Several values for one entry are separate records, joined by “and”; a condition that tells them apart may be missing. Identical values can stand only once. The panel holds about 83,000 compounds, 20% with a hit somewhere; the sample as a whole holds those more often.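 Single-concentration screen, 48 h exposure, 96-well plates. Endpoint: percent growth. Below 10 = active.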 More than one record can exist for a structure, and the calls need not agree. Activity calls are given as the source filed them.

Turning to `CN(C)CCOC1(Cc2ccc(Cl)cc2Cl)CCC(C(C)(C)C)CC1` (centres undefined), the growth in the assay on HCT-15 colon was -11.2% (active) and -80.3% (active); in the assay on HT29 colon, -37.7% (active) and -58.6% (active); with SNB-75 CNS it was 47.1% (inactive) and 44.2% (inactive); with SNB-19 CNS it was 15.5% (inactive) and -25.9% (active); in the assay on U251 CNS it was -95.2% (active) and -100% (active); in the assay on PC-3 prostate, 40.8% (inactive) and 35.7% (inactive). Moreover, the growth is 10.2% (inactive) and -63.9% (active) in the assay with SK-MEL-5 melanoma; -26% (active) and -56.2% (active) with UACC-62 melanoma (10 µM); -100% (active) in the assay with LOX IMVI melanoma; -58.7% (active) and -50% (active) in the assay with SK-MEL-28 melanoma; 94.8% (inactive) and 54.6% (inactive) with SK-MEL-2 melanoma; 48.2% (inactive) and 54.6% (inactive) in the assay with EKVX NSCLC. Also, the growth is 18.8% (inactive) and -12.6% (active) with SN12C renal; 29.3% (inactive) and 30.2% (inactive) with UO-31 renal; 60.4% (inactive) and 61.9% (inactive) in the assay with TK-10 renal (10 µM); 48.7% (inactive) and -4.79% (active) in the assay on ACHN renal; 36.2% (inactive) and 22.1% (inactive) in the assay on CAKI-1 renal; 63.9% (inactive) and 63.3% (inactive) in the assay on A498 renal. The growth was 4.16% (active) and -9.84% (active) in the assay with CCRF-CEM leukemia; -14.2% (active) and -16.7% (active) in the assay on MOLT-4 leukemia.
Consider `Cc1ccc(Sc2ccccc2N)cc1`, for which the growth is 21.2% (inactive) with HCT-15 colon; 26.1% (inactive) in the assay with HT29 colon; 122% (inactive) in the assay on SNB-75 CNS; 95.6% (inactive) in the assay on SNB-19 CNS; 84.3% (inactive) in the assay with U251 CNS; 74.4% (inactive) in the assay on PC-3 prostate. In addition, the growth in the assay with SK-MEL-5 melanoma is 91.8% (inactive); in the assay on UACC-62 melanoma (10 µM) it was 90.2% (inactive); in the assay on LOX IMVI melanoma it was 76.1% (inactive); in the assay with SK-MEL-28 melanoma, 118% (inactive); in the assay on SK-MEL-2 melanoma, 15.9% (inactive); in the assay with EKVX NSCLC it was 121% (inactive). Further, the growth in the assay with SN12C renal is 89% (inactive); in the assay with UO-31 renal, 81.5% (inactive); in the assay on TK-10 renal (10 µM), 98% (inactive); in the assay with ACHN renal, -20% (active); in the assay on CAKI-1 renal, 62.5% (inactive); with A498 renal, 118% (inactive). Further, the growth with CCRF-CEM leukemia was 88.2% (inactive); with MOLT-4 leukemia, 81.2% (inactive).
In the case of `C=C1C(=O)OC2CC1C(OC(C)=O)C/C(C)=C/CC/C(C)=C\CCC2(C)O` (centres undefined), the growth with HCT-15 colon is -80.1% (active); in the assay on HT29 colon, -45.1% (active); in the assay on SNB-75 CNS, 19.8% (inactive); with SNB-19 CNS, 51.6% (inactive); in the assay with U251 CNS, 33.3% (inactive); in the assay with PC-3 prostate, 18.3% (inactive). Moreover, the growth with SK-MEL-5 melanoma was 55.8% (inactive); in the assay on UACC-62 melanoma (10 µM), 44.5% (inactive); in the assay with UACC-62 melanoma (100 µM) it was -94.6% (active); with LOX IMVI melanoma, 6.22% (active); with SK-MEL-2 melanoma it was 41.5% (inactive); with EKVX NSCLC it was 59.3% (inactive). Besides, the growth in the assay on SN12C renal is 40.6% (inactive); in the assay on UO-31 renal, -39.8% (active); in the assay with TK-10 renal (10 µM) it was -11.8% (active); with TK-10 renal (100 µM) it was -98.1% (active); in the assay on ACHN renal it was -5.85% (active); in the assay with CAKI-1 renal, 16% (inactive). Besides, the results for the growth with A498 renal, with CCRF-CEM leukemia and in the assay with MOLT-4 leukemia were 87.3% (inactive), -17.1% (active) and -14.4% (active), respectively.
Regarding `C#CCN(Cc1ccc2nc(N)[nH]c(=O)c2c1)c1ccc(C(=O)NC(CCC(=O)O)C(=O)O)cc1` (centres undefined), the growth was 65.5% (inactive) in the assay on HCT-15 colon; 62.5% (inactive) in the assay on HT29 colon; 86.5% (inactive) in the assay on SNB-75 CNS; 89.2% (inactive) in the assay on U251 CNS; 64.6% (inactive) in the assay with PC-3 prostate; 100% (inactive) with SK-MEL-5 melanoma. The growth with UACC-62 melanoma (10 µM) is 81.6% (inactive); in the assay on LOX IMVI melanoma it was 16% (inactive); in the assay with SK-MEL-28 melanoma, 95.2% (inactive); in the assay with SK-MEL-2 melanoma, 143% (inactive); in the assay with EKVX NSCLC, 55.6% (inactive); with SN12C renal it was 48.9% (inactive). The growth in the assay on TK-10 renal (10 µM) is 78.5% (inactive); in the assay on ACHN renal, 30.1% (inactive); with CAKI-1 renal, 33.2% (inactive); in the assay on A498 renal, 110% (inactive); in the assay with CCRF-CEM leukemia it was 22.5% (inactive); with MOLT-4 leukemia it was 39.1% (inactive).
